Measured values taken from the supplement of paper PMC10849652.
Targets with a hit are over-represented here; the source holds about 7,900 in all. About 0.6% of all pairs of compound and target were hits.

Key:
Assay in all cases: log2 fold change, soluble protein after heating vs DMSO (PISA); higher = thermal stabilisation; K562 cells, 10 uM, 30 min; active = over 0.2 and 3.5 SD of the protein, either way, in both replicates (recomputed)
[1] = compound: NC(=O)Nc1cc(-c2cccc(F)c2)sc1C(=O)N[C@H]1CCCNC1
Method in brief: (§1)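 Thermal stability values are relative to control samples and come from duplicates. They are expressed as log2 fold changes. For measurement, K562 cells (2×10^6 cells/mL) received 10 μM compound for 30 min, and aliquots were heated for 3 min over 48°C-58°C, pooled, and extracted at 4°C in PBS with 0.5% NP-40. Soluble protein, the supernatant after 21,000xg for 90 min, was quantified by TMTpro 16plex LC-MS/MS with equalised channel sums.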

[2] = compound: NC(=O)c1cnc(N[C@@H]2CCCC[C@@H]2N)nc1Nc1cccc(-n2nccn2)c1
Method in brief: as §1

[3] = compound: NC1(c2ccc(-c3nc4ccn5c(=O)[nH]nc5c4cc3-c3ccccc3)cc2)CCC1
Method in brief: as §1

[4] = compound: NCC(=O)Nc1ccc(-n2nc(C(F)(F)F)cc2-c2ccc3c(ccc4ccccc43)c2)cc1
Method in brief: as §1

entinostat = compound: Nc1ccccc1NC(=O)c1ccc(CNC(=O)OCc2cccnc2)cc1 [entinostat]
Method in brief: as §1

vorinostat = compound: O=C(CCCCCCC(=O)Nc1ccccc1)NO [vorinostat]
Method in brief: as §1

citarinostat = compound: O=C(CCCCCCNC(=O)c1cnc(N(c2ccccc2)c2ccccc2Cl)nc1)NO [citarinostat]
Method in brief: as §1

silmitasertib = compound: O=C(O)c1ccc2c(c1)nc(Nc1cccc(Cl)c1)c1ccncc12 [silmitasertib]
Method in brief: as §1

[5] = compound: O=C1NC(=O)C(c2cnc3ccccn23)=C1c1cn2c3c(cc(F)cc13)CN(C(=O)N1CCCCC1)CC2
Method in brief: as §1

[6] = compound: c1cc(OCCN2CCCCC2)cc(-c2n[nH]c3ccc(-c4nnc[nH]4)cc23)c1
Method in brief: as §1

Measured: log2 fold change

UBR2 (UniProt Q8IWV8)
inactive: [1] -0.007 | [2] 0.038 | [3] 0.039 | [4] 0.007 | entinostat 0.049 | vorinostat 0.137 | citarinostat 0.05 | silmitasertib 0.061 | [5] 0.044 | [6] -0.14

VTI1B (UniProt Q9UEU0)
inactive: [1] 0.023 | [2] -0.006 | [3] -0.084 | [4] -0.054 | entinostat -0.031 | vorinostat -0.035 | citarinostat -0.001 | silmitasertib 0.114 | [5] 0.054 | [6] -0.03

VPS53 isoform 4 (UniProt Q5VIR6)
Chain of UniProt Q5VIR6 (Q5VIR6 whole entry, looked up): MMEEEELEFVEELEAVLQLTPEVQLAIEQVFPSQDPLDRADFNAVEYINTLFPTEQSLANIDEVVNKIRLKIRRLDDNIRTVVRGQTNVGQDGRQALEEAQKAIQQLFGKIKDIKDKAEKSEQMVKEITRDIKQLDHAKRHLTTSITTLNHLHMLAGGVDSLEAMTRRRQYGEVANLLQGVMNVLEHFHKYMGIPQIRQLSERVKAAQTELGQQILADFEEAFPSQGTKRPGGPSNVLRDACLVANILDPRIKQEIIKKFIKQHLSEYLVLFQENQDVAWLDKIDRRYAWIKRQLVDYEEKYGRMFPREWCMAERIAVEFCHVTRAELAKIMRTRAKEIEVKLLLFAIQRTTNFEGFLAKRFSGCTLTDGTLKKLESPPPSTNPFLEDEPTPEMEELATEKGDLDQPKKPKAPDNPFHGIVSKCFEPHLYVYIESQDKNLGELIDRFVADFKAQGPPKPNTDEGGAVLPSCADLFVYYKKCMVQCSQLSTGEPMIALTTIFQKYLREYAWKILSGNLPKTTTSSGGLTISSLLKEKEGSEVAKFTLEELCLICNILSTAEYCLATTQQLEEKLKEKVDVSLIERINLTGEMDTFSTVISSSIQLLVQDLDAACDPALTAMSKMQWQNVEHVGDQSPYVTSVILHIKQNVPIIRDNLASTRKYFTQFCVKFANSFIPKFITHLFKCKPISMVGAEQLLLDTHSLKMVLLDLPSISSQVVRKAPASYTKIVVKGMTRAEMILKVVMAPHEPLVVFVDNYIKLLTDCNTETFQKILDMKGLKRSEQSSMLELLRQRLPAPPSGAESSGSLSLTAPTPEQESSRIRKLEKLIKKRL
inactive: [1] -0.036 | [2] -0.062 | [3] -0.105 | [4] -0.021 | entinostat 0.052 | vorinostat 0.018 | citarinostat 0.025 | silmitasertib 0.063 | [5] -0.066 | [6] -0.02

TSFM (UniProt P43897)
inactive: [1] -0.068 | [2] 0.03 | [3] -0.05 | [4] -0.076 | entinostat 0.162 | vorinostat 0.016 | citarinostat 0.181 | silmitasertib 0.11 | [5] -0.043 | [6] 0

XPNPEP3 (UniProt Q9NQH7)
Chain of UniProt Q9NQH7 (Q9NQH7 whole entry, looked up): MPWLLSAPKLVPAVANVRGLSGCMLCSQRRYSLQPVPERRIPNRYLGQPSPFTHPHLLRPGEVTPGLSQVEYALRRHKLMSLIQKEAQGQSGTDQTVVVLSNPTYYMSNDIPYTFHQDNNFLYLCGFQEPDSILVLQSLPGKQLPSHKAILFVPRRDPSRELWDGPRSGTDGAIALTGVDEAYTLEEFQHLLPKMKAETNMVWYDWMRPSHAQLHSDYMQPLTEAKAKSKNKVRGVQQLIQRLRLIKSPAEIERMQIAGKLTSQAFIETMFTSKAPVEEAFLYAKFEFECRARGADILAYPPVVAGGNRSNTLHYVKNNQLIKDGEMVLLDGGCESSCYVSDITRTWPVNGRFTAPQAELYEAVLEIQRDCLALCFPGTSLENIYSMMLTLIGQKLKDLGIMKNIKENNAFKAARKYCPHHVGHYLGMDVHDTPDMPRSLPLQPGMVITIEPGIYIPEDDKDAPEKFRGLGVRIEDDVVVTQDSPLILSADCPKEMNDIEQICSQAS
inactive: [1] 0.034 | [2] -0.007 | [3] -0.074 | [4] 0 | entinostat -0.024 | vorinostat -0.002 | citarinostat -0.007 | silmitasertib -0.004 | [5] -0.02 | [6] -0.022

TOMM20 (UniProt Q15388)
Chain of UniProt Q15388 (Q15388 whole entry, looked up): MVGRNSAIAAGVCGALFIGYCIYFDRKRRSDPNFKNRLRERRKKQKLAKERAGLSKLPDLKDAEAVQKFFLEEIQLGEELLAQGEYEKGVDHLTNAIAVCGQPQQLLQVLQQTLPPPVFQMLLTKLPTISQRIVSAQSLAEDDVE
inactive: [1] 0.008 | [2] -0.034 | [3] -0.023 | [4] -0.131 | entinostat 0.01 | vorinostat 0.031 | citarinostat -0.088 | silmitasertib -0.006 | [5] -0.088 | [6] -0.01

TXNRD1 (UniProt Q16881)
Chain of UniProt Q16881 (Q16881 whole entry, looked up): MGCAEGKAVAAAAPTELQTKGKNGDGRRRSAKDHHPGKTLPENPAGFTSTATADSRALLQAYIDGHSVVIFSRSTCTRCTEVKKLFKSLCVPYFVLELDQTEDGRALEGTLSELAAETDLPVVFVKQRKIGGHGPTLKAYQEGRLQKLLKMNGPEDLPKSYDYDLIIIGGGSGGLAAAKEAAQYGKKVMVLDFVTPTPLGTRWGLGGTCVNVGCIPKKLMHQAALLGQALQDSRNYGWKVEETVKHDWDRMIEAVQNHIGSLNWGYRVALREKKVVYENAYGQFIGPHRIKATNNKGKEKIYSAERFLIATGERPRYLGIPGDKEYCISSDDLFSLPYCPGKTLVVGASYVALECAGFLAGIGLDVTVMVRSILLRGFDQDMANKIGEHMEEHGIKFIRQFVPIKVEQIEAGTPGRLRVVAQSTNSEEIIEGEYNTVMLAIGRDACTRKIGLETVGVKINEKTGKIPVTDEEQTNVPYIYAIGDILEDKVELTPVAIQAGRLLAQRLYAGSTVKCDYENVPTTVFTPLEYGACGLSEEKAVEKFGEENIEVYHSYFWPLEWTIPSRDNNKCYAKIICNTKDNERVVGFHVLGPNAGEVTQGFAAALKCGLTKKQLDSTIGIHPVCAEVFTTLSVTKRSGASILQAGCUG
inactive: [1] -0.082 | [2] -0.052 | [3] -0.077 | [4] -0.007 | entinostat -0.027 | vorinostat -0.005 | citarinostat 0.017 | silmitasertib -0.036 | [5] -0.122 | [6] 0.006

XIAP (UniProt P98170)
Chain of UniProt P98170 (P98170 whole entry, looked up): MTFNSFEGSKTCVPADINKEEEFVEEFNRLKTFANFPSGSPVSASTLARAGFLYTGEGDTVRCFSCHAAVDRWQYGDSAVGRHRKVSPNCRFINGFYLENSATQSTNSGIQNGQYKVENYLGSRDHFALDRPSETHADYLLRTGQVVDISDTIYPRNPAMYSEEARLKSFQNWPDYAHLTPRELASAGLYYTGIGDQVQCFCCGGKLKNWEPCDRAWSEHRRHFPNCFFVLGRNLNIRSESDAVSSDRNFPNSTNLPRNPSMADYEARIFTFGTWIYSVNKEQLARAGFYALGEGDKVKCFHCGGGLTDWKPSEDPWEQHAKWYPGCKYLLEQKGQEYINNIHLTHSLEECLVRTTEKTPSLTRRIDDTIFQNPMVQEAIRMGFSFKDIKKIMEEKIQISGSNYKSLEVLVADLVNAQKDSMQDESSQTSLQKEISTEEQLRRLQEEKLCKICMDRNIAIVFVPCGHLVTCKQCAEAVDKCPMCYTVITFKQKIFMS
inactive: [1] -0.004 | [2] -0.12 | [3] -0.113 | [4] -0.001 | entinostat 0.009 | vorinostat 0.053 | citarinostat 0.091 | silmitasertib -0.029 | [5] -0.047 | [6] -0.106

TRAPPC3 (UniProt O43617)
inactive: [1] 0.017 | [2] -0.056 | [3] -0.145 | [4] -0.058 | entinostat 0.022 | vorinostat 0.004 | citarinostat 0.038 | silmitasertib 0.032 | [5] 0 | [6] -0.048

USO1 isoform 2 (UniProt O60763)
inactive: [1] -0.009 | [2] 0 | [3] -0.101 | [4] -0.024 | entinostat 0.032 | vorinostat 0.018 | citarinostat 0.032 | silmitasertib 0.059 | [5] -0.035 | [6] -0.013

UHRF1BP1L (UniProt A0JNW5)
Chain of UniProt A0JNW5 (A0JNW5 whole entry, looked up): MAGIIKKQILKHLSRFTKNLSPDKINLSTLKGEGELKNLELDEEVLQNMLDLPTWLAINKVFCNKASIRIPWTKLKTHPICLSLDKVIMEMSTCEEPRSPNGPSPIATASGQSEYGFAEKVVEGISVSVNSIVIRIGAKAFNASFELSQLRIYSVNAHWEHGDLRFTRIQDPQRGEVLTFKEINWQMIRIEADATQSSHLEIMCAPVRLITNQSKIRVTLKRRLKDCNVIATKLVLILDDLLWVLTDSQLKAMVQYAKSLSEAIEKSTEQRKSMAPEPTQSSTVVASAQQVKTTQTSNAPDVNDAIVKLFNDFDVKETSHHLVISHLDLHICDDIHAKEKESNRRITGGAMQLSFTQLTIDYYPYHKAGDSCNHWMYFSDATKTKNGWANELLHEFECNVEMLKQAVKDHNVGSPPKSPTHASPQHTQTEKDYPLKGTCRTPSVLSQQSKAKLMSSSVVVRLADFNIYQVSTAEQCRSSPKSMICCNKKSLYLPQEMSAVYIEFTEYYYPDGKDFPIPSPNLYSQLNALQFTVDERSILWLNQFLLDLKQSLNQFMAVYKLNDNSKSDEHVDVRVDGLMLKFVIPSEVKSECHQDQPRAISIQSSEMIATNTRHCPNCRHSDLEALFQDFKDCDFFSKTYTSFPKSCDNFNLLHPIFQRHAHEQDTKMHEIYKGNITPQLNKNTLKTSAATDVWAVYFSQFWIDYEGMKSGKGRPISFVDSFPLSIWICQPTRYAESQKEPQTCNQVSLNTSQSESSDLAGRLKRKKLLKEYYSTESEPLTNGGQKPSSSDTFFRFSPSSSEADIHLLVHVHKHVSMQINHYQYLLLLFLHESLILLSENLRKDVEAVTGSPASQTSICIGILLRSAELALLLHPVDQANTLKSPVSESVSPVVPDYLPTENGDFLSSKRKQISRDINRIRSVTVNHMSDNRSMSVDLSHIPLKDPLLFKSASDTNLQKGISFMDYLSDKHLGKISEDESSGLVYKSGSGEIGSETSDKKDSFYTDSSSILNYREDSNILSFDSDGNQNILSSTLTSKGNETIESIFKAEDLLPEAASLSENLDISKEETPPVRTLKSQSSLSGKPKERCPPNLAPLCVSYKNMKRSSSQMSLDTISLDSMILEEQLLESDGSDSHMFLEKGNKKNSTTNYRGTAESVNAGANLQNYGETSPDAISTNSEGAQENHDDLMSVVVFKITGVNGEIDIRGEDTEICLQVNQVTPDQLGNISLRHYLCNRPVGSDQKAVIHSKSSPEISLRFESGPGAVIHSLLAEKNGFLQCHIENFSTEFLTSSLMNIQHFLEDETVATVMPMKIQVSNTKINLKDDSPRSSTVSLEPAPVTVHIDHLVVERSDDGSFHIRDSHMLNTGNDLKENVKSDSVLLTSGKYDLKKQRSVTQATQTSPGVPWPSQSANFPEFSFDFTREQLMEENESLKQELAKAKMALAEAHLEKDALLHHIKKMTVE
inactive: [1] -0.004 | [2] -0.017 | [3] -0.028 | [4] 0.055 | entinostat -0.024 | vorinostat -0.035 | citarinostat -0.032 | silmitasertib 0.015 | [5] -0.052 | [6] -0.013

VPS28 (UniProt Q9UK41)
inactive: [1] -0.059 | [2] -0.079 | [3] -0.177 | [4] -0.055 | entinostat 0.064 | vorinostat 0.052 | citarinostat 0.122 | silmitasertib 0.058 | [5] -0.001 | [6] -0.012

UBA52 (UniProt P62987)
inactive: [1] 0.067 | [2] 0.158 | [3] 0.366 | [4] 0.178 | entinostat 0 | vorinostat 0.029 | citarinostat -0.112 | silmitasertib 0.158 | [5] 0.246 | [6] -0.216

TMEM63B (UniProt Q5T3F8)
inactive: [1] 0.069 | [2] 0.059 | [3] -0.153 | [4] 0.052 | entinostat 0.07 | vorinostat -0.008 | citarinostat -0.024 | silmitasertib 0.001 | [5] -0.037 | [6] -0.021

TNPO1 (UniProt Q92973)
Chain of UniProt Q92973 (Q92973 whole entry, looked up): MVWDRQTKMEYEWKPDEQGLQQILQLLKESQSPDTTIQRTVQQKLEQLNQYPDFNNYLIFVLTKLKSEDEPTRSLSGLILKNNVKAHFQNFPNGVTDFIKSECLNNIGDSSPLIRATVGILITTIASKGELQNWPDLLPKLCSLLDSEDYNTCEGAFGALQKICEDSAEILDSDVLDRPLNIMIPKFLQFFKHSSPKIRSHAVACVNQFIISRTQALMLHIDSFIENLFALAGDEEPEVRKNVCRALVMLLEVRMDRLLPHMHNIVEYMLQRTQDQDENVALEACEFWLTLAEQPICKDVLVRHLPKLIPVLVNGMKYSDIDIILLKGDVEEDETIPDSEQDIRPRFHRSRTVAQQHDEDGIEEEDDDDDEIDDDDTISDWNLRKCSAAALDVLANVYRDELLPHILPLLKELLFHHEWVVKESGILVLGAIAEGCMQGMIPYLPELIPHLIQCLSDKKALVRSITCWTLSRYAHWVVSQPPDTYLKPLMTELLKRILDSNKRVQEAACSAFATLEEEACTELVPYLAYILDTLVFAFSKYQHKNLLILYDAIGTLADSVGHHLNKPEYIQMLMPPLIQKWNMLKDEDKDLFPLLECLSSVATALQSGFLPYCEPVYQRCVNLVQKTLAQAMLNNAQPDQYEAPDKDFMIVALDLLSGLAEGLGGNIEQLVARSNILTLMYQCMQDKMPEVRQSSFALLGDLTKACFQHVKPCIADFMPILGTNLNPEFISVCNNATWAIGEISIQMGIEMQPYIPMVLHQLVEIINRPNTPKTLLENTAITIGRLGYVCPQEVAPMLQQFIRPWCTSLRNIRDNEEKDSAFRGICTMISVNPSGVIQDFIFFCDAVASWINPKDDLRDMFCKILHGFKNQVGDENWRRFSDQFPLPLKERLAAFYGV
inactive: [1] 0.003 | [2] -0.039 | [3] -0.157 | [4] -0.06 | entinostat 0.044 | vorinostat 0.051 | citarinostat 0.033 | silmitasertib 0.025 | [5] -0.021 | [6] -0.066
